From PubChem BioAssay

How the values were obtained:
[1] = test system: Botulinum neurotoxin type F light chain protease (Clostridium botulinum); assay: Clostridium botulinum type F light chain protease inhibitors, microsphere substrate cleavage, validation (AID 588459); settings: multiplex microsphere protease substrate cleavage assay, flow cytometry; at 10 µM; stronger effect = higher value
[2] = biological target: Botulinum neurotoxin type A (Clostridium botulinum) (UniProt P0DPI0); assay: BoNT/A light chain protease inhibitors, biochemical, multiplex microsphere flow cytometry, validation set (AID 588460); settings: at 10 µM, stronger effect = higher value
[3] = biological target: Lethal factor (Bacillus anthracis) (UniProt P15917); assay: Bacillus anthracis lethal factor inhibition, microsphere flow cytometry protease assay, validation at 10 µM (AID 588461); settings: multiplex microsphere protease cleavage assay, stronger effect = higher value

Measured: inhibition

COc1ccc(N2C(=O)C3CCCN3C2=O)cc1 (stereo unspecified)
inactive: [1] 1.8% | [2] 0.4% | [3] -0.1%

CN(C(=O)C(Cl)Cl)c1ccc(OC(=O)c2ccco2)cc1
inactive: [1] 1.7% | [2] 0.7% | [3] -0.8%

Clc1ccc(Cn2c(CN3CCCC3)nc3ccccc32)cc1
inactive: [1] -2.6% | [2] -1% | [3] -0.3%

COc1ccc2c(c1O)Cc1ccccc1C2=O
inactive: [1] 0% | [2] -0.7% | [3] -3.9%

CC[n+]1ccc2cc(OC)c(OC)cc2c1Cc1ccc(OC)c(OC)c1
inactive: [1] -0.2% | [2] 0.7% | [3] -0.5%

COC1CCCCC1Nc1ccc(C)c(C)c1 (stereo unspecified)
inactive: [1] 1.5% | [2] -0.1% | [3] -5.5%

CC(=O)OCC#CCSc1nc2ccccc2n1C
inactive: [1] 0.7% | [2] -0.6% | [3] -1.5%

NC(=O)N1c2ccccc2CC(=O)c2ccccc21
inactive: [1] -1.1% | [2] 0.3% | [3] 0.4%

O=C(Oc1ccc2c3c(c(=O)oc2c1)CCCC3)c1ccco1
inactive: [1] -0.9% | [2] -1.1% | [3] -3.9%

CC(=O)[C@H]1CC[C@H]2[C@@H]3C[C@H](C)C4=CC(=O)CC[C@]4(C)[C@H]3[C@@H](O)C[C@]12C
inactive: [1] 5.1% | [2] 0.9% | [3] -8.6%

C[C@@H]1CCC[C@H](C)N1NC(=O)c1ccc(Cl)c(S(N)(=O)=O)c1
inactive: [1] 1.2% | [2] -1.2% | [3] -0.8%

Cc1cc(C)c(NC(=O)NC(=O)C(Cl)(Cl)Cl)c(C)c1
inactive: [1] 2.9% | [2] 0.1% | [3] -3.8%

Cn1c(=O)[nH]c(=O)c2c1nc(Br)n2CCCO
inactive: [1] 2.3% | [2] 0.7% | [3] -5.7%

Cc1ccc2c(c1)C(C)(C)[C@]1(C)NC(=O)CCN21
inactive: [1] -1.8% | [2] -0.2% | [3] 0%

O=C(COc1ccc2ccc(=O)oc2c1)c1ccccc1
inactive: [1] -5.2% | [2] -1.1% | [3] 1%

O=C1ON=C(c2ccc(Cl)cc2)/C1=C/c1ccc(O)cc1
inactive: [1] -0.3% | [2] -2.3% | [3] -7.8%

COc1ccc2[nH]c(CN3CCN(CC(C)C)C(CCO)C3)c(C)c2c1 (stereo unspecified)
inactive: [1] 2.4% | [2] 1.6% | [3] 3.1%

CC1=C(/C=C/C(C)=C/C=C/C(C)=C/C(=O)O)C(C)(C)CCC1
inactive: [1] 0.8% | [2] -0.1% | [3] 0.4%

CN(C)CCN(Cc1ccccc1)c1ccccn1
inactive: [1] 2.2% | [2] 0% | [3] -0.2%

COc1cc2[nH]c3c(=O)n(CCN4CCOCC4)cnc3c2cc1OC
inactive: [1] 0.3% | [2] 0.1% | [3] 1%

Cc1ccc(NCCC(=O)c2ccccc2)cc1Cl
inactive: [1] 4.1% | [2] 0.4% | [3] -2.5%

O=C1C2CC=C(Cl)CC2C(=O)N1CCc1c[nH]c2ccccc12 (stereo unspecified)
inactive: [1] 0.7% | [2] 0.1% | [3] 0.1%

C#CCN1C(=O)C(O)(c2c(C)[nH]c3ccccc23)c2ccccc21 (stereo unspecified)
inactive: [1] 0.4% | [2] 0.5% | [3] -3.2%

CC(CN1c2ccccc2Sc2ccccc21)N(C)C (stereo unspecified)
inactive: [1] -0.2% | [2] -1.5% | [3] -11.5%

COc1ccc2c(c1)[nH]c1c(=O)n(Cc3ccccn3)cnc12
inactive: [1] 3.9% | [2] -1% | [3] -4.7%

C=CCN1C(=O)c2oc3ccccc3c(=O)c2C1c1ccc(O)c(OC)c1 (stereo unspecified)
inactive: [1] -1.5% | [2] -0.6% | [3] 1.1%

COc1ccc2nc(C)cc(Nc3ccccc3O)c2c1
inactive: [1] 1% | [2] 1% | [3] -1.4%

CC(=O)O[C@]1(C(C)=O)CC[C@H]2[C@@H]3C=C(Cl)C4=CC(=O)CC[C@]4(C)[C@H]3CC[C@@]21C
inactive: [1] -0.5% | [2] -3.3% | [3] -4.2%

O=C(NCc1ccc(N2CCCC2=O)cc1)c1cccc(Cl)c1
inactive: [1] -4.5% | [2] -2.2% | [3] 1%

COc1ccc(C(=O)OCc2cc3cccc(C)c3[nH]c2=O)cc1
inactive: [1] 0.3% | [2] 0.7% | [3] -0.5%

S=C(NCc1ccccc1)NCc1cccc(CNC(=S)NCc2ccccc2)c1
inactive: [1] -0.9% | [2] 0.7% | [3] -2.4%

CC(=O)NC(NC(=S)N1CCCCCC1)C(Cl)(Cl)Cl (stereo unspecified)
inactive: [1] -2.7% | [2] -2.4% | [3] 5.4%

COc1cc2c(cc1OC)C(Cc1ccc(O)cc1)N(C)CC2 (stereo unspecified)
inactive: [1] 2.2% | [2] 0% | [3] -0.9%

O=C1C2C3C=CC(C4CC34)C2C(=O)N1/N=C/c1ccc(-c2ccc([N+](=O)[O-])cc2)o1 (stereo unspecified)
inactive: [1] 2.1% | [2] 3.4% | [3] -1.8%

CC(C)NC[C@@H](O)c1ccc(O)c(O)c1
inactive: [1] -3.7% | [2] -0.5% | [3] -6.8%

CCc1cccc(OC2OC(CO)C(O)C(O)C2NC(C)=O)c1 (stereo unspecified)
inactive: [1] -0.7% | [2] -0.7% | [3] -4.6%

OC(CCCN1CCC(O)(c2ccc(Cl)cc2)CC1)c1ccc(F)cc1 (stereo unspecified)
inactive: [1] -1.7% | [2] 1.7% | [3] -4.8%

CC(C)c1ccc(OCc2ccc(C(=O)O)o2)cc1
inactive: [1] 0.6% | [2] -0.2% | [3] 2.5%

CCC(=O)c1ccc(OCc2ccc(C(=O)OC)cc2)cc1
inactive: [1] -1.6% | [2] 0.7% | [3] -3.4%

COc1ccc(C(=O)Nc2nc3ccccc3c(=O)[nH]2)cc1
inactive: [1] -3.3% | [2] -2.3% | [3] -0.8%

Cc1c(OC(=O)CNC(=O)OC(C)(C)C)ccc2c3c(c(=O)oc12)CCC3
inactive: [1] -2.7% | [2] -0.5% | [3] -2.2%

CCOC(=O)C1C(=O)CC(C)(O)C(C(=O)OCC)C1/C=C/c1ccccc1 (stereo unspecified)
inactive: [1] 1.1% | [2] 1% | [3] -1.4%

COc1ccc2[nH]cc(CCNC(=O)C3CCCNC3=O)c2c1 (stereo unspecified)
inactive: [1] -3.2% | [2] -1.5% | [3] -5.3%

CC12CCC(C(=O)Nc3ccccc3Br)(C/C1=N\O)C2(C)C (stereo unspecified)
inactive: [1] -3.6% | [2] -0.7% | [3] -6.5%

O=c1oc2c(CN3CCN(CCO)CC3)c(O)ccc2cc1-c1ccccn1
inactive: [1] -0.2% | [2] 0.8% | [3] -4.2%

O=C(Nc1cccc(Oc2c(F)c(F)c(F)c(F)c2F)c1)N1C[C@@H]2C[C@@H](C1)c1cccc(=O)n1C2
inactive: [1] 2.7% | [2] 1.4% | [3] 7.2%

COc1ccc(C(=O)COc2ccc(F)cc2)c(O)c1
inactive: [1] 1% | [2] -1.3% | [3] -9.8%

CC1(C)C(C=C(Cl)Cl)C1C(=O)N1CCN(Cc2ccccc2)CC1 (stereo unspecified)
inactive: [1] -0.6% | [2] 0.8% | [3] -5.5%

O=C(/C=C/c1ccco1)Nc1ccccc1C(=O)O
inactive: [1] 0.9% | [2] -0.2% | [3] 1.7%

COc1cc(-c2cccs2)cc(=O)c2c(C)oc(C)c12
inactive: [1] 1.4% | [2] 2.1% | [3] -4%

Cc1c(CCOC(=O)CC23CC4CC(CC(C)(C4)C2)C3)sc[n+]1Cc1ccc([N+](=O)[O-])cc1
inactive: [1] -3.1% | [2] 1.6% | [3] -4.8%

C=C(C)COc1ccc(-c2n[nH]c(C)c2-c2ccc(OC)cc2)c(O)c1
inactive: [1] -1.3% | [2] -0.9% | [3] 5.2%
